High-throughput results (PubChem)
Pol eta inh-1 = inhibitors of human DNA polymerase eta; Q9Y253; recombinant Pol eta, fluorescent DNA replication assay; Potency, µM (highest dose often 114 µM), for inactives: top-dose activity change, negative = inhibition, usual class: inhibitors; 390,000 tested, 1.2% active; further: potency means the concentration at half of the fitted maximal effect; on the % scale 0 is the no-effect control and ±100 the full control effect
Target sequence (Q9Y253 whole entry, looked up): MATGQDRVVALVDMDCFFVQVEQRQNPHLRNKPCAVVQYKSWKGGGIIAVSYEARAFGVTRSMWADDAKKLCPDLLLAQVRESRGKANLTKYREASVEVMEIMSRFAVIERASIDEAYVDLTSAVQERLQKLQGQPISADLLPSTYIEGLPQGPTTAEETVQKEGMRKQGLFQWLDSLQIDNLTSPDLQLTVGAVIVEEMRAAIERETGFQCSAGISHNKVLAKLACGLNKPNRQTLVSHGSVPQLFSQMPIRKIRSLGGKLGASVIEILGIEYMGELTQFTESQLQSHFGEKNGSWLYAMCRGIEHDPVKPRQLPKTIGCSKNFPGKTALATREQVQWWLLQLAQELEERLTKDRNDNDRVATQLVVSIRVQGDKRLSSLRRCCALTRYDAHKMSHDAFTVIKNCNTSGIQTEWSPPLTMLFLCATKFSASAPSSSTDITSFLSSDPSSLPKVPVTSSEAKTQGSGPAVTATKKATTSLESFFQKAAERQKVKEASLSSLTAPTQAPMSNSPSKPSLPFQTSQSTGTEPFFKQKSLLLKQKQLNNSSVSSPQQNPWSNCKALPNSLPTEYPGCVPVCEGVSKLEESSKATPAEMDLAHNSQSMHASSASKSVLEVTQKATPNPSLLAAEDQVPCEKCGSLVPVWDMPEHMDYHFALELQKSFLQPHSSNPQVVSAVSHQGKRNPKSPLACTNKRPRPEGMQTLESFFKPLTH
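Pol eta at 10 nM preincubated with compounds 15 min at room temperature; reaction started with fluorescent substrate (50 nM final) and read kinetically at 0 and 10 min.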
APE1 inh-1 = inhibitors of human APE1 endonuclease. P27695. recombinant APE1, TAMRA/BHQ-2 abasic DNA cleavage fluorescence. Potency, µM (series often up to 65.8 µM), inactives show top-dose activity change, negative = inhibition, most hits filed as inhibitors. 350,000 tested, 0.35% active. AID 2517;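 further: potency means the concentration at half of the fitted maximal effect; plate controls were vehicle for no effect and reference inhibitor for full effect; nearly all actives have a fitted effect of over 55% in size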
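Compound pre-exposure to 0.75 nM APE1, 15 min at ambient temperature. Reaction initiated with 50 nM TAMRA/BHQ-2 THF substrate, read immediately in kinetic mode, 525 nm excitation, 598 nm emission.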
Pol iota inh = blocks human DNA polymerase iota activity; Q9UNA4; Pol iota fluorescent replication assay, 10 min; Potency, µM (highest dose often 115 µM), inactives show at the highest dose activity, negative = inhibition, usual class: inhibitors; 390,000 tested, 1% active; AID 588590; further: potency means the concentration at half of the fitted maximal effect
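Pol iota at 10 nM preincubated 15 min with compounds at room temperature; reaction started with fluorescent substrate, 50 nM final. Fluorescence read kinetically at 0 and 10 min; buffer-only wells as negative control.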
Pol kappa inh-1 = blocks human DNA polymerase kappa activity | Q9UBT6 | purified Pol kappa, fluorescent DNA synthesis assay, 10 min | Potency, µM (doses to about 107 µM), for the others: top-dose activity, negative = inhibition, hits mostly inhibitors | 400,000 tested, 0.53% active; further: potency means the concentration at half of the fitted maximal effect; on the % scale 0 is the no-effect control and ±100 the full control effect
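Here, compound and 10 nM enzyme are combined for 15 min at room temperature; adding 50 nM substrate (final) starts DNA synthesis, tracked by fluorescence at 0 and 10 min against buffer-only wells.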
Pol beta inh-1 = DNA polymerase beta (human) inhibition; P06746; Pol beta primer extension/strand displacement, fluorescence kinetic; Potency, µM (titrated, usually from 114 µM), without a hit: at the top dose activity change, negative = inhibition, usual class: inhibitors; 340,000 tested, 1.3% active; AID 485314; further: potency means the concentration at half of the fitted maximal effect; on the % scale 0 is the no-effect control and ±100 the full control effect
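Human Pol beta at 10 nM; strand-displacement substrate 50 nM final. Compound exposure 15 min at room temperature before start, reaction 10 min at room temperature.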
L3MBTL1 inh-1 = L3MBTL1 (human) inhibition; Potency, µM (titrated, usually from 57.1 µM), for the others: top-dose activity, negative = inhibition, usual class: inhibitors; 230,000 tested, 0.66% active; AlphaScreen L3MBTL1–H3K9me1 peptide binding; Q9Y468; AID 485360; further: potency means the concentration at half of the fitted maximal effect; on the % scale 0 is the no-effect control and ±100 the full control effect; nearly all actives have a fitted effect of over 60% in size
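First, the protein-peptide complex forms for 30 min at room temperature (L3MBTL1 50 nM, biotinylated H3K9me1 peptide 75 nM). Next, compounds are pin-transferred and incubated 30 min. Finally, AlphaScreen beads are added and read after 30 min.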
APE1 dye cs = counter-screen for APE1 inhibitors: DNA dye displacement; shares compounds with APE1 inh-1; DNA fluorescent dye displacement counterscreen, fluorescence; Potency, µM (titrated, usually from 28.5 µM), for inactives: at the highest dose activity change, negative = inhibition, hits mostly inhibitors; 480 tested, 7% active;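 further: loss of thiazole orange fluorescence as the dye is displaced from duplex DNA; potency means the concentration at half of the fitted maximal effect; 0% = ThO with dsDNA and no compound and -100% = ThO without dsDNA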
Endo IV inh = counter-screen for APE1 inhibitors: inhibitors of E. coli endonuclease IV | shares compounds with APE1 inh-1 | E. coli Endo IV, fluorogenic AP-site DNA cleavage | Potency, µM (top dose mostly 27.1 µM), inactives show at the highest dose activity change, negative = inhibition, most hits filed as inhibitors | 560 tested, 4% active | AID 2565;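 further: potency means the concentration at half of the fitted maximal effect; plate controls were uninhibited enzyme wells for no effect and no enzyme buffer wells for full effect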
APE1 inh-2 = confirmation of inhibitors of human APE1 endonuclease; shares compounds with APE1 inh-1; AID 2572; purified APE1, fluorogenic abasic-site DNA cleavage; 750 tested, 44% active; Potency, µM (top dose mostly 57.1 µM), without a hit: top-dose activity change, negative = inhibition, hits mostly inhibitors; further: potency means the concentration at half of the fitted maximal effect; on the % scale 0 is the no-effect control and ±100 the full control effect; nearly all actives have a fitted effect of over 30% in size
APE1 FP inh = compounds that displace a DNA probe from human APE1; APE1 binding to TAMRA-labelled double-stranded DNA, fluorescence polarization displacement; shares compounds with APE1 inh-1; Potency, µM (top dose mostly 28.5 µM), for inactives: top-dose activity, negative = inhibition, usual class: inhibitors; 480 tested, 7% active; further: potency means the concentration at half of the fitted maximal effect; on the % scale 0 is the no-effect control and ±100 the full control effect
Pol beta inh-2 = Validate hits inhibiting human DNA polymerase beta; Pol beta primer extension/strand displacement, fluorescence kinetic; AID 540280; Potency, µM, actives largely listed as inhibitors; 250 tested, 87% active; shares compounds with Pol beta inh-1; calls by dose curve; further: potency means the concentration at half of the fitted maximal effect
Klenow inh = counter-screen for DNA polymerase beta inhibitors: Klenow fragment inhibition. shares compounds with Pol beta inh-1. Klenow exo- polymerase counter-screen, fluorescent DNA substrate. AID 540300. activity change, negative = inhibition, % at 57.1 µM. 250 tested, under 10 active
HIV RT inh = inhibits HIV-1 reverse transcriptase in counter-screen; shares compounds with Pol beta inh-1; HIV-1 RT polymerase activity, counter-screen; activity % (negative = inhibition, positive = activation), % at 57.1 µM; 250 tested, under 10 active; AID 540301
POLB inh gel = DNA polymerase beta inhibition, radiolabeled validation; inhibition, % at 10 µM; radiolabeled primer extension gel assay, phosphorimager; AID 540325; shares compounds with Pol beta inh-1; 110 tested, 91% active;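 active means inhibition at 10 µM of 30% or more; inconclusive means no clear call, values can overlap the other calls; inactive means inhibition at 10 µM under 30%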
L3MBTL1 inh-2 = validation of human L3MBTL1 methyl-lysine binding inhibitors; shares compounds with L3MBTL1 inh-1; L3MBTL1 methyl-lysine binding inhibition, biochemical qHTS; Potency, µM, hits mostly inhibitors; 500 tested, 91% active; AID 540279; further: potency means the concentration at half of the fitted maximal effect; nearly all actives have a fitted effect of over 70% in size
L3MBTL1 ctr = counter-screen for L3MBTL1 inhibitors: AlphaScreen signal interference. shares compounds with L3MBTL1 inh-1. AlphaScreen counterscreen, signal inhibition. Potency, µM (series often up to 57.1 µM), for the others: top-dose activity change, negative = inhibition, hits mostly inhibitors. 500 tested, under 10 active. AID 602224; further: potency means the concentration at half of the fitted maximal effect; 0% is about no effect
Pol iota confirm = Inhibitors of human DNA polymerase iota, confirmation | Pol iota primer extension, TAMRA/BHQ fluorescence | shares compounds with Pol kappa inh-1 | AID 720496 | Potency, µM, most hits filed as inhibitors | 1,500 tested, 77% active; further: potency means the concentration at half of the fitted maximal effect
Pol kappa inh-2 = confirmation of human DNA polymerase kappa inhibitors; shares compounds with Pol eta inh-1; purified Pol-kappa, fluorescent strand-displacement substrate; Potency, µM, hits mostly inhibitors; 920 tested, 76% active; further: potency means the concentration at half of the fitted maximal effect
Pol eta inh-2 = confirmation of human DNA polymerase eta inhibitors; shares compounds with Pol eta inh-1; Pol eta primer extension, TAMRA/BHQ fluorescence, 10 min; Potency, µM, actives largely listed as inhibitors; 2,600 tested, 64% active; AID 720502; further: potency means the concentration at half of the fitted maximal effect
* marks the source's active call; other numbers are inactive results; ? = inconclusive; / = no result given; [ ] = remark or other dose. Only some compounds are listed: those with a hit (about 2.5% of all), similar ones and a draw of the others. Unless noted, the call rests on the fitted dose curve; in most records, active means well fitted curve in the direction sought with a large enough effect; inconclusive means small, poorly fitted or top-dose-only effect, or another doubt; inactive means no such curve, though single readings can be large; an effect the other way counts as inactive or inconclusive.

SMILES	Pol eta inh-1	APE1 inh-1	Pol iota inh	Pol kappa inh-1	Pol beta inh-1	L3MBTL1 inh-1	APE1 dye cs	Endo IV inh	APE1 inh-2	APE1 FP inh	Pol iota confirm	Pol kappa inh-2	Pol eta inh-2	others
Nc1nonc1-c1nc2ccccc2n1CC(=O)N/N=C/c1ccc(-c2cccc(C(=O)O)c2)o1	18µM*	?	18µM*	?	20µM*	?	-4%	-2%	13µM*	-4%	75*	/	24*
Cc1ccccc1N=C1NC(=O)/C(=C/c2cccn2-c2cccc(C(=O)O)c2)S1	18µM*	18µM*	20µM*	79µM*	10µM*	40µM*	-4%	14%	11µM*	?	42*	27*	27*	L3MBTL1 inh-2=4.2*;L3MBTL1 ctr=-21%
CC(=O)c1ccc(NC(=O)CSc2ccsc2[N+](=O)[O-])cc1	11µM*	?	?	?	5.6µM*	-21%	?	0%	3.5µM*	0%	42*	38*	?	Pol beta inh-2=22*;Klenow inh=-29;HIV RT inh=18;POLB inh gel=99*
C[C@H](N)CCCP(=O)(O)O	/	5%	/	-1%[19.4 µM]	/	/	/	/	/	/	/	/	/
Cc1cc(C=O)c(C)n1-c1cccc(C(=O)O)c1	4µM*	22µM*	18µM*	79µM*	14µM*	25µM*	1%	3%	16µM*	2%	34*	/	21*
